± gives the standard deviation of the averaged measurements. Whole data set: some 33,000 sequences, median “E-score (rank enrichment, -0.5 to 0.5)” near -0.0028, cut for the highest 2% near 0.23. The full list was thinned out, with the highest values kept by preference.
System: 2Sb-muMax20 (muMax20 with two 1,3-bis(methyl)benzene Cys staples, A13C/A17C and Q88C/A92C, C-terminal Lys)
Assay: PBM 8-mer E-score (E-score (rank enrichment, -0.5 to 0.5)); higher = stronger preferential binding
Procedure: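 Protein binding microarray (universal PBM chip covering all 10-mers in fixed probe flanks) with chemically synthesized human Max(13-93) bHLH-LZ analogs (not full-length Max) bearing noncanonical residues (hArg, Tha, Aib, Nle at 65) and aromatic Cys staples. Read-out per 8-mer (and its reverse complement): E-score (rank-based enrichment, -0.5 to 0.5) and Z-score of median probe intensity.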

Sequence	PBM 8-mer E-score
AAGGCAGA	-0.0447 ± 0.097
AATCAAAC	0.16 ± 0.021
AGGAGGGC	-0.0974 ± 0.038
CATGTGGG	0.193 ± 0.0078
ACGTTATC	0.0764 ± 0.057
ACGAATGG	0.073 ± 0.041
GATAATCA	0.188 ± 0.037
AAATATGA	0.247 ± 0.032
CATTATGG	0.0682 ± 0.009
ATCTCCAA	0.107 ± 0.026
CTTGATTA	0.159 ± 0.039
CATGCAAG	0.0851 ± 0.0044
GAAACAAC	0.0094 ± 0.1
GAATGCTA	-0.216 ± 0.036
ATACAAAC	0.182 ± 0.056
ATTCCTCC	0.129 ± 0.052
ACTAATAT	0.0629 ± 0.074
CCTTGTTA	0.281 ± 0.032
GAGACGCA	0.0251 ± 0.025
ACCCCCAA	-0.148 ± 0.053
ATTCGTCG	-0.057 ± 0.028
ATGGGGGA	0.071 ± 0.032
ATCACGTA	0.163 ± 0.032
ACGAAGGC	-0.148 ± 0.011
TACCCCTA	0.316 ± 0.0051

Sequence	PBM 8-mer E-score
ACTGCAGC	0.0488 ± 0.072
ATGAAATC	0.137 ± 0.039
AAAGCAAG	0.167 ± 0.024
GGAACATA	0.0124 ± 0.063
GCAGCTAC	-0.158 ± 0.016
GGAAAGCC	-0.00378 ± 0.093
CCCTACGA	0.232 ± 0.0033
CTGCATTA	0.0983 ± 0.0036
AATGTATA	0.269 ± 0.02
GCTGTGCA	-0.0668 ± 0.075
CGAATGCG	-0.0308 ± 0.079
ACATGGGG	0.267 ± 0.045
ACCGGCTA	-0.152 ± 0.016
ACATGTAG	0.275 ± 0.021
ACTGGCAG	-0.182 ± 0.042
ACCCAAAT	0.277 ± 0.028
CCTGCACC	-0.0811 ± 0.0012
TAAGTGCA	0.243 ± 0.008
TATCAAGA	0.188 ± 0.043
AGTATATC	0.106 ± 0.013
AATGCAAA	0.247 ± 0.034
CTATACTA	0.169 ± 0.015
AATTGGAG	0.0796 ± 0.067
ACTTTCGA	0.0801 ± 0.036
CACTGCGG	-0.115 ± 0.052

Sequence	PBM 8-mer E-score
CACATTAG	-0.00967 ± 0.014
GGGGTTGA	0.138 ± 0.03
ACTCAGAA	0.0145 ± 0.00035
ACACATGT	0.334 ± 0.0089
AATGACCC	0.231 ± 0.0025
ATGCATCA	0.332 ± 0.0056
AAACTTCA	0.0459 ± 0.067
AGGTAAAG	0.2635 ± 0.0021
GCGAAGCC	-0.143 ± 0.0091
CATTAGAA	0.00421 ± 0.034
GCTGGCGA	-0.207 ± 0.015
ATCCCGAG	-0.0644 ± 0.021
CAAATTTC	0.208 ± 0.085
AGTGGGAT	0.293 ± 0.031
ACTAAAGT	0.0154 ± 0.055
CAAGTTTA	0.151 ± 0.057
ACATGTTG	0.289 ± 0.023
ACAAAACC	0.13 ± 0.14
ACCTGTCC	0.0598 ± 0.062
GCTCTGCA	-0.0815 ± 0.037
CTTAGGCA	-0.203 ± 0.024
AGTGCGAC	-0.0265 ± 0.057
GAAATGGC	0.0246 ± 0.0079
CAACTTGC	-0.1303 ± 0.0012
ACCCCGCC	0.318 ± 0.056

Sequence	PBM 8-mer E-score
CAATTGGA	0.105 ± 0.079
CCCCCTCC	-0.0384 ± 0.17
AATCAACA	0.308 ± 0.015
AATAATAG	0.146 ± 0.0061
GAAAACAA	0.244 ± 0.069
ACTTAAGC	-0.134 ± 0.061
CCTCTACA	0.0181 ± 0.028
ATACTTTG	0.18 ± 0.031
AAACGTGT	0.0274 ± 0.017
ACAAATGG	0.266 ± 0.032
AAGCACAC	0.0724 ± 0.00084
ATAGGCAA	0.248 ± 0.061
CCAGGTGA	-0.197 ± 0.057
AATGCTAT	0.0731 ± 0.033
ACATGTAA	0.217 ± 0.026
GACAGAAA	0.111 ± 0.013
ATTAGGTC	0.0763 ± 0.069
GGCTAGCA	0.0623 ± 0.01
ATGAACGG	-0.111 ± 0.0086
CTGATACA	-0.049 ± 0.059
AAAGTACT	0.136 ± 0.092
CTATTTCA	0.135 ± 0.01
GCACGTTA	0.1 ± 0.012
GGCATTAA	-0.00398 ± 0.043
ATAGATAG	0.204 ± 0.051

Sequence	PBM 8-mer E-score
ACTATAGA	0.118 ± 0.11
AGATGAAT	0.17 ± 0.0036
CGTCCACC	-0.0444 ± 0.07
ACATGTTA	0.2525 ± 0.0013
CTACTAAC	0.271 ± 0.02
CATTAGTA	0.0235 ± 0.027
ATATTAAT	0.302 ± 0.02
CTTGTACA	0.0642 ± 0.09
AGTCATTC	0.129 ± 0.077
ACATAGTA	0.141 ± 0.013
CAATACAG	0.00554 ± 0.011
GGTTCGCA	-0.146 ± 0.0032
ACGTGTGC	0.2375 ± 0.00032
ACTGTATA	0.236 ± 0.042
AGTCTACA	-0.0861 ± 0.047
CGTAGAAA	-0.0374 ± 0.016
GAGGTATA	0.144 ± 0.025
TACTGGAA	0.187 ± 0.013
CATGCATG	0.349 ± 0.03
ACCGCCGG	-0.212 ± 0.076
AACCCTCC	-0.0982 ± 0.073
AATAACCG	0.0384 ± 0.018
AACGTTCA	0.0627 ± 0.039
GAGCCCAA	0.238 ± 0.016
GTTGATTA	0.259 ± 0.0094

Sequence	PBM 8-mer E-score
CTCCCCAA	0.309 ± 0.072
AATACGAT	0.0313 ± 0.056
CATGGGGA	0.172 ± 0.05
AAAAAAAG	0.126 ± 0.056
CGTGCCCC	0.0242 ± 0.014
ACGCCCCG	-0.046 ± 0.025
CCGGCCCC	-0.0874 ± 0.098
CCGTGCAA	-0.0691 ± 0.042
ACGATCTG	-0.0575 ± 0.048
CTAGGGGA	0.117 ± 0.028
TCACACCA	0.0297 ± 0.027
GGACAGAC	-0.211 ± 0.04
CTCATGTA	0.0268 ± 0.039
TCTGTGCA	-0.0114 ± 0.085
CCCCCACC	-0.264 ± 0.062
AAATAGAT	0.24 ± 0.044
TGCGCGAA	0.146 ± 0.011
GAGATGCA	0.113 ± 0.076
AAGGGTTG	0.0938 ± 0.044
CAAGGGGG	-0.105 ± 0.048
AGTGGGTC	-0.178 ± 0.017
AAGGTCTA	-0.00279 ± 0.068
AATACGTG	0.0524 ± 0.012
ATGGACCG	-0.222 ± 0.029
AAAATGCT	0.235 ± 0.0065

Sequence	PBM 8-mer E-score
CTCGTATC	0.0723 ± 0.026
ATTGATCA	0.0679 ± 0.039
ATTAATAA	0.177 ± 0.038
ACACATGA	-0.0128 ± 0.068
AGATAACC	0.0753 ± 0.022
CGACGTGC	-0.0806 ± 0.038
AGGGTGGG	0.266 ± 0.032
ATGACTGC	0.00213 ± 0.035
CAACCCCC	-0.167 ± 0.046
TAAGGCGA	0.0332 ± 0.024
CTCTCCAG	-0.198 ± 0.013
CCTTACTA	0.0233 ± 0.037
AGATGTAT	0.181 ± 0.031
ATCACCCC	0.27 ± 0.0061
TCCTGGCA	-0.0907 ± 0.03
CGTGCACG	0.357 ± 0.019
ATAGTAAA	0.233 ± 0.068
AAGACACA	0.0534 ± 0.033
AAGATACA	0.245 ± 0.033
CCGATCAG	-0.247 ± 0.028
TAGACAAA	0.053 ± 0.034
CGCGCACG	0.0273 ± 0.007
ACGCGGCA	-0.1504 ± 0.0011
